Measured values as given in PubChem BioAssay (Tox21).
Results filed as inconclusive are left out. Activity calls are given as the source filed them. Unless noted, calls come from the whole dose curve; as a rule, active = well fitted curve in the direction sought with a large enough effect in the repeat runs; inconclusive = weak or mixed curves; inactive = no such curve, though single readings can be large; an effect the other way counts as inactive or inconclusive.

Legend:
[1] = qHTS assay to identify small molecule agonists of the hypoxia (HIF-1) signaling pathway - cell viability counter screen (AID 1224844; calls by dose curve; note: nearly all actives have a fitted effect of over 50% in size)
How it was run: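 ME-180 HRE-bla cells, 2,000/well, 0.5% dialyzed FBS; 5 hr settle, 17 hr compound at 37C/5% CO2; CCF4-AM reporter read first, then CellTiter-Glo luminescence after 30 min RT.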

[2] = qHTS assay to identify small molecule agonists of H2AX (AID 1224845; active = well fitted activation curve with a large enough effect in the signal ratio in the repeat runs, not every such curve was filed as active; the % refers to the signal ratio)
How it was run: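 Wild-type CHO-K1 cells plated overnight, then exposed 3 hr at 37C to compounds at 15 concentrations (0.76% DMSO). Lysed, then HTRF anti-pH2AX(S139)-cryptate/anti-H2AX-d2 detection after 24 hr at room temperature; emissions 665 and 620 nm.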

[3] = qHTS assay to identify small molecule agonists of the hypoxia (HIF-1) signaling pathway (AID 1224846; active = well fitted activation curve with a large enough effect in the signal ratio in the repeat runs, not every such curve was filed as active; the % refers to the signal ratio)
How it was run: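 Cell line: CellSensor HRE-bla ME-180; 2,000 cells/well; 0.5% dialyzed FBS; 5 h preincubation; DMSO compound pin transfer; 17 h, 37C, 5% CO2; CCF4-AM added; bla FRET signal scored for activation.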

[4] = qHTS assay to identify small molecule agonists of H2AX - cell viability counter screen (AID 1224847; calls by dose curve; note: top concentration of the series differs between compounds; nearly all actives have a fitted effect of over 30% in size)
How it was run: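 CHO-K1 wt, 1000 cells/well, o/n 37C; cpds 15 conc, 3 h 37C, 0.76% DMSO; CellTiter-Glo, 30 min RT, luminescence.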

[5] = qHTS RealTime-Glo MT Cell Viability Assay in HepG2 cells - 24 hour (AID 1224867); note: nearly all actives have a fitted effect of over 50% in size
How it was run: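 Cell number in HepG2 cultures estimated from NanoLuc luminescence generated by metabolic reduction of a prosubstrate by living cells. The homogeneous, nonlytic format allowed repeated reads at 0, 8, 16, 24, 32 and 40 h of compound exposure.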

[6] = A CellTox Green Cytotoxicity Assay to monitor cytotoxicity in HEK293 cells - 0 hour (AID 1224869); note: nearly all actives have a fitted effect of over 50% in size
How it was run: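 Nonlytic real-time cytotoxicity: HEK293 + CellTox Green reagent plated, 5 h preincubation, pintool compound addition (23 nL in DMSO), 37 C for 40 h, fluorescence measured at successive time points.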

[7] = qHTS RealTime-Glo MT Cell Viability Assay in HepG2 cells - 40 hour (AID 1224870); note: nearly all actives have a fitted effect of over 50% in size
How it was run: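 HepG2 cells mixed with RealTime-Glo MT reagents (NanoLuc plus cell-permeant prosubstrate) were seeded at 600 cells/well, incubated 5 h at 37 C/5% CO2, then pinned with compounds in DMSO; nonlytic luminescence tracked viability during 40 h treatment.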

[8] = qHTS assay to identify small molecule antagonists of the estrogen related receptor (ERR) signaling pathway from Tox21 library (AID 1224848); note: nearly all actives have a fitted effect of over 50% in size
How it was run: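 Screening used an ERR reporter line supplied by NTP, exposed for 18 h at 37 C to library compounds delivered in DMSO. Signal was luciferase luminescence developed with ONE-Glo at room temperature for 30 min.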

[9] = qHTS assay to identify small molecule agonists of the estrogen related receptor (ERR) signaling pathway from Tox21 library (AID 1224849; calls by dose curve; note: nearly all actives have a fitted effect of over 15% in size); details: ERR reporter cell line, ONE-Glo luciferase, 18 h; at 92.4 µM (top of the series) unless noted
How it was run: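 ERR cells, 6 h pre-incubation 37 C/5% CO2; cpd in DMSO pinned; 18 h 37 C; ONE-Glo added, 30 min RT; luminescence read. Agonist mode, qHTS.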

[10] = qHTS RealTime-Glo MT Cell Viability Assay in HEK293 cells - 32 hour (AID 1224868)
How it was run: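 Homogeneous bioluminescent viability format in HEK293 cells (600 cells/well). Following 5 h at 37 C/5% CO2, 23 nL compound was pintooled; the signal was measured repeatedly during 40 h incubation.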
% is set by controls: 0 for no effect and ±100 for the full control effect.

CC(CO)c1ccccc1 (centres undefined)
inactive: outcome [1] | outcome [2] | outcome [3] | Potency [4] | outcome [5] | outcome [6] | outcome [7]

CO[C@@H]1[C@@H](OC(N)=O)[C@@H](O)[C@H](Oc2ccc3c(O)c(NC(=O)c4ccc(O)c(CC=C(C)C)c4)c(=O)oc3c2C)OC1(C)C
inactive: outcome [1] | outcome [2] | Potency [4] | Potency [8] | activity change, positive = activation [9] -2.51% [at 42.5 µM] | outcome [5] | outcome [6] | outcome [7]

C#CC(C)N(C)C(=O)Nc1ccc(Cl)cc1 (centres undefined)
inactive: outcome [1] | outcome [2] | Potency [4] | Potency [8] | activity change, positive = activation [9] 5.26% | outcome [6] | outcome [7]

Cc1cccc2nccnc12
inactive: outcome [1] | outcome [2] | outcome [3] | outcome [6]

CCCC(=O)C(C)=O
inactive: outcome [1] | outcome [2] | outcome [3] | Potency [8] | activity change, positive = activation [9] 7.37% | outcome [5] | Potency [10] | outcome [6] | outcome [7]

NS(=O)(=O)c1ccc(NC(=O)CCC(=O)O)cc1
inactive: outcome [1] | outcome [2] | outcome [3] | Potency [4] | outcome [6]

C[C@H](CCC(=O)O)[C@H]1CC[C@H]2[C@@H]3C(=O)C[C@@H]4CC(=O)CC[C@]4(C)[C@H]3CC(=O)[C@]12C
inactive: outcome [1] | outcome [2] | Potency [4] | Potency [8] | activity change, positive = activation [9] -0.444% [at 42.5 µM] | outcome [5] | Potency [10] | outcome [6] | outcome [7]

C[C@@H](O)[C@H]1C(=O)N2C(C(=O)O)=C(SCCN=CN)C[C@H]12
inactive: outcome [1] | outcome [2] | Potency [4] | Potency [8] | activity change, positive = activation [9] 5.47% [at 42.5 µM] | Potency [10] | outcome [6] | outcome [7]

Nc1ccc(S(=O)(=O)Nc2ccc(Cl)nn2)cc1
inactive: outcome [1] | outcome [2] | Potency [4] | Potency [8] | activity change, positive = activation [9] 4.62% [at 42.5 µM] | Potency [10] | outcome [6] | outcome [7]

COc1ccc2c(c1OC)C(=O)O[C@@H]2[C@H]1c2c(cc3c(c2OC)OCO3)CCN1C
inactive: outcome [1] | outcome [2] | Potency [4] | Potency [8] | activity change, positive = activation [9] -16% [at 42.5 µM] | outcome [5] | outcome [6] | outcome [7]

CCC(CC)CO
inactive: outcome [1] | outcome [2] | outcome [3] | Potency [4] | outcome [6] | outcome [7]

O=C1c2ccccc2C(=O)c2cc(S(=O)(=O)O)ccc21
inactive: outcome [1] | outcome [2] | outcome [3] | Potency [4] | outcome [5] | outcome [6] | outcome [7]

CC(C)(C)c1cc(CCC(=O)NN)cc(C(C)(C)C)c1O
inactive: outcome [1] | outcome [2] | outcome [3] | Potency [8] | activity change, positive = activation [9] -9% | outcome [5] | outcome [6] | outcome [7]

CC(=O)CCCCn1c(=O)c2c(ncn2C)n(C)c1=O
inactive: outcome [1] | outcome [2] | Potency [4] | Potency [8] | activity change, positive = activation [9] -5.11% [at 42.5 µM] | outcome [5] | Potency [10] | outcome [6] | outcome [7]

CC(C)C[C@H](NC(=O)CNC(=O)[C@H](Cc1ccc(O)cc1)NC(=O)[C@H](CO)NC(=O)[C@H](Cc1c[nH]c2ccccc12)NC(=O)[C@H](Cc1cnc[nH]1)NC(=O)[C@@H]1CCC(=O)N1)C(=O)N[C@@H](CCCN=C(N)N)C(=O)N1CCC[C@H]1C(=O)NCC(N)=O (stereo in doubt)
inactive: outcome [1] | outcome [2] | outcome [3] | Potency [4] | outcome [6] | outcome [7]

CC1(C)S[C@@H]2[C@H](N=CN3CCCCCC3)C(=O)N2[C@H]1C(=O)O
inactive: outcome [1] | outcome [2] | outcome [3] | Potency [4] | outcome [5] | outcome [6] | outcome [7]

O=S(=O)(O)c1ccc2cc(O)c(S(=O)(=O)O)cc2c1
inactive: outcome [1] | outcome [2] | outcome [3] | Potency [4] | Potency [10] | outcome [6] | outcome [7]

NC(CO)C(=O)NNCc1ccc(O)c(O)c1O (centres undefined)
inactive: outcome [1] | Potency [4] | Potency [8] | activity change, positive = activation [9] 1.5% [at 42.5 µM] | outcome [5] | Potency [10] | outcome [6] | outcome [7]

O=C(O)c1cc(Br)c(O)c(Br)c1
inactive: outcome [1] | outcome [3] | Potency [4] | Potency [8] | activity change, positive = activation [9] 4.86% | outcome [5] | Potency [10] | outcome [6] | outcome [7]

OCCC(F)(F)C(F)(F)C(F)(F)C(F)(F)C(F)(F)C(F)(F)C(F)(F)C(F)(F)F
inactive: outcome [2] | outcome [3] | Potency [4] | Potency [8] | outcome [5] | outcome [6] | outcome [7]

Nc1nnc(-c2cccc(Cl)c2Cl)c(N)n1
inactive: outcome [1] | outcome [2] | Potency [4] | outcome [6]

c1ccc2c(c1)ccc1c3ccccc3ccc21
inactive: outcome [1] | outcome [3] | Potency [4] | outcome [5] | Potency [10] | outcome [6] | outcome [7]

N[C@@H](COP(=O)(O)O)C(=O)O
inactive: activity change, negative = cytotoxicity [1] -1.64% [at 15.8 µM] | activation (H2AX phosphorylation) [2] -3.89% [at 31.6 µM] | activity change, negative = cytotoxicity [4] -1.2% [at 31.6 µM] | activity change, negative = cytotoxic [10] 2.67% [at 15.8 µM] | cytotoxicity [6] -3.53% [at 15.8 µM] | activity change, negative = cytotoxic [7] 1.81% [at 15.8 µM]

FC(F)(F)c1ccccc1-n1ccnc1
inactive: outcome [1] | outcome [2] | Potency [4] | outcome [5] | outcome [6] | outcome [7]

CCCN1C[C@H](CSC)C[C@@H]2c3cccc4[nH]cc(c34)C[C@H]21
inactive: outcome [1] | Potency [4] | outcome [5] | Potency [10] | outcome [6] | outcome [7]

CCN1CCc2nc(N)oc2CC1
inactive: outcome [1] | outcome [2] | Potency [4] | outcome [5] | outcome [6]

COc1ccc(-c2cc(=O)c3c(O)cc(O[C@@H]4O[C@H](CO[C@@H]5O[C@@H](C)[C@H](O)[C@@H](O)[C@H]5O)[C@@H](O)[C@H](O)[C@H]4O)cc3o2)cc1O
inactive: outcome [1] | outcome [3] | Potency [4] | Potency [8] | activity change, positive = activation [9] -13.8% [at 42.5 µM] | outcome [5] | outcome [6] | outcome [7]
